# Target: T1, Hb (Drosophila melanogaster, UniProt P05084 225-364)
# T1 sequence: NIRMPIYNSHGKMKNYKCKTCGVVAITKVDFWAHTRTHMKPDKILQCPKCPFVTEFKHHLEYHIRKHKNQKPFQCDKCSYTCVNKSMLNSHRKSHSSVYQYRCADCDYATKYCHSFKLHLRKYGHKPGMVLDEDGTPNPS
# Test: FP; 33 mM phosphate pH 7.0, 90 mM NaCl, 0.01% Tween 20, 0.1 mM DTT, 0.5% agarose; room temperature
# Settings: tags: N-GST (pGEX-6P-1, kept); dsDNA, one strand shown
row,Sequence,binding signal
1,AGTTTTATAGGC,9.8 Kd / Kd of best base at the position
2,AGTTTTTAAGGC,9.25 Kd / Kd of best base at the position
3,GGTTTTTTAGGC,1.46 Kd / Kd of best base at the position
4,AGTTTTTTAAGC,1.31 Kd / Kd of best base at the position
5,AGTGTTTTAGGC,6.19 Kd / Kd of best base at the position

# Target: T2, Hkb (Drosophila melanogaster, UniProt Q9VN10 181-296)
# T2 sequence: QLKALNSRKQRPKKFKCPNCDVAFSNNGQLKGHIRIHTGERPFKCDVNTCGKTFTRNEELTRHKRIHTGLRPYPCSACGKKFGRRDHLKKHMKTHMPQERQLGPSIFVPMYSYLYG
# Test: as above
# Settings: tags: N-GST (pGEX-6P-1, kept); dsDNA, one strand shown
Sequence,binding signal,Kd [nM]
AAGGGGCGTGAA,2.74 Kd / Kd of best base at the position,–
AAGGGACGTGAT,86.7 Kd / Kd of best base at the position,–
AAGGGGCGTGAG,1.09 Kd / Kd of best base at the position,–
AAGGGGCGCGAT,170 Kd / Kd of best base at the position,–
AAGGGGCGTGAC,1.18 Kd / Kd of best base at the position,–
AAGGGGCGGGAT,85.9 Kd / Kd of best base at the position,–
AAGGGGCGTGCT,119 Kd / Kd of best base at the position,–
ACGGGGCGTGAT,2.33 Kd / Kd of best base at the position,–
AAGGCGCGTGAT,108 Kd / Kd of best base at the position,–
AGGGGGCGTGAT,5.34 Kd / Kd of best base at the position,–
AAGTGGCGTGAT,155 Kd / Kd of best base at the position,–
AAGGGGCGTAAT,130 Kd / Kd of best base at the position,–
AAGGGGCGAGAT,75.8 Kd / Kd of best base at the position,–
CAGGGGCGTGAT,6.48 Kd / Kd of best base at the position,–
AAGGGGAGTGAT,103 Kd / Kd of best base at the position,–
AAGGTGCGTGAT,62.2 Kd / Kd of best base at the position,–
GAGGGGCGTGAT,3 Kd / Kd of best base at the position,–
AAGGGGGGTGAT,55.1 Kd / Kd of best base at the position,–

Sequence,binding signal,Kd [nM]
AAAGGGCGTGAT,3.42 Kd / Kd of best base at the position,–
AAGGAGCGTGAT,52 Kd / Kd of best base at the position,–
AAGGGGCCTGAT,164 Kd / Kd of best base at the position,–
AAGGGGCGTTAT,124 Kd / Kd of best base at the position,–
AAGGGGCGTGAT,–,~2.3
AAGGGGCGTCAT,134 Kd / Kd of best base at the position,–
AATGGGCGTGAT,1.81 Kd / Kd of best base at the position,–
AAGGGCCGTGAT,107 Kd / Kd of best base at the position,–
AAGGGTCGTGAT,116 Kd / Kd of best base at the position,–
AAGGGGTGTGAT,277 Kd / Kd of best base at the position,–
AAGGGGCATGAT,318 Kd / Kd of best base at the position,–
TAGGGGCGTGAT,2.68 Kd / Kd of best base at the position,–
AACGGGCGTGAT,16.2 Kd / Kd of best base at the position,–
AAGGGGCGTGTT,150 Kd / Kd of best base at the position,–
AAGCGGCGTGAT,121 Kd / Kd of best base at the position,–
AAGGGGCGTGGT,127 Kd / Kd of best base at the position,–
ATGGGGCGTGAT,2.01 Kd / Kd of best base at the position,–

# Source: article PMC5913336, “True equilibrium measurement of transcription factor-DNA binding affinities using automated polarization microscopy”
